Bioassay records as filed in PubChem.
Rows were chosen to be rich in hits. Some 2.5% of all compounds tested hit in one or more screens of this group.
Bst PK mod – pyruvate kinase (B. stearothermophilus) modulation | AID 361 | hit rate 1.2% among 51,000 | Potency, µM | purified pyruvate kinase, luminescence ATP production; ribose 5-phosphate activator present at AC10; in the data active means potency below about 11 µM; inconclusive means mostly about 12 µM to 25 µM;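 the screen sought inhibitors and activators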
Luciferase inh – firefly luciferase inhibition. hit rate 2.2% among 72,000. AID 411. purified firefly luciferase, luminescence, 8 min. Potency, µM (top dose mostly 57.1 µM), usual class: inhibitors; active means well fitted inhibition curve with a large enough effect; inconclusive means small, poorly fitted or top-dose-only effect; further: nearly all actives have a fitted effect of over 40% in size
Target sequence (P08659 whole entry, looked up): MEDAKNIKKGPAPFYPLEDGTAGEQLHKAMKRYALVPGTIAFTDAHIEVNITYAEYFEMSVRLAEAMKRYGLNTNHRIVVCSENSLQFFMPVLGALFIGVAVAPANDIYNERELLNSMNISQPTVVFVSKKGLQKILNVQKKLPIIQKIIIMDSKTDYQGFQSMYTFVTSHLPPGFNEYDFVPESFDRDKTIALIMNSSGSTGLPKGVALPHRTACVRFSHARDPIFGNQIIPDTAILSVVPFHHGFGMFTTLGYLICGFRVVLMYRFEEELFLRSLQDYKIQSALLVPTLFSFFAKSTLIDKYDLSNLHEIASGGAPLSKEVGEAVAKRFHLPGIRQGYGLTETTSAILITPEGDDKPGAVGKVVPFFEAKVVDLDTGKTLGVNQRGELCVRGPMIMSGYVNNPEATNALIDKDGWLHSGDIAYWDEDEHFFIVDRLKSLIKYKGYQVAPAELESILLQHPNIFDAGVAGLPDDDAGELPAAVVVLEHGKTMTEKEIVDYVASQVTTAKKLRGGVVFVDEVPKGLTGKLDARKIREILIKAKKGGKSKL
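Inhibition of light generation by firefly luciferase from ATP and luciferin was profiled with concentration-response curves per sample, ATP held at 10 uM within the enzyme's linear range. Plates were read by luminescence after an 8-minute ambient incubation.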
Each line names hits and unclear results; the compound was inactive in the other large screens; ! = not confirmed by another sample.

Clc1ccc2c(c1)N(CCCN1CCCC13CCCCC3)c1ccccc1S2	none (no result: Bst PK mod)
CCOc1ccc(Cc2nccc3cc(OCC)c(OCC)cc23)cc1OCC	none (no result: Bst PK mod)
O=C(c1ccco1)N1CCN(C(=O)c2cc(-c3ccccn3)nc3ccc(Cl)cc23)CC1	none
Cc1cc(N)c2cc(NC(=O)Nc3ccc4nc(C)cc(N)c4c3)ccc2n1	none (no result: Bst PK mod)
O=C(Nc1nc(=O)c2ccccc2s1)c1ccccc1	none
O=c1ccn([C@@H]2O[C@@H](COP(=O)(O)OP(=O)(O)O)[C@H](O)[C@@H]2O)c(=O)[nH]1	none (no result: Bst PK mod)
COc1cccc(-c2nn(-c3ccccc3)cc2CO)c1	none (no result: Bst PK mod)
CN(C)c1nc(Nc2ccc(Cl)cc2)nc(OCC#N)n1	Bst PK mod 1.7
C=CCN1CCc2c(cc(O)c(O)c2Br)[C@H](c2ccccc2)C1	none (no result: Bst PK mod)
CCCn1c(=O)c(C)cn2nc(N)nc12	none (no result: Bst PK mod)
Cc1cc(NC(=O)c2cccc(F)c2)ncc1NC(=O)c1ccco1	Luciferase inh 15.8µM (no result: Bst PK mod)
CCN1CCN(Cc2ccc(NC(=O)Nc3ccccc3Cl)cc2)CC1	Luciferase inh 15.8µM (no result: Bst PK mod)
[O-][n+]1onc2c1CCc1nnc(-c3ccccc3)cc1-2	none
CC(C)CO/N=C1/C[C@@H](O)[C@@H](O)[C@@H]2[C@@H]3C(=O)N([C@@H](C)c4ccccc4)C(=O)[C@H]3CC[C@H]12	none (no result: Bst PK mod)
O=C(O)CSc1ccc([N+](=O)[O-])cc1[N+](=O)[O-]	none (no result: Bst PK mod)
CCN1CCN(Cc2ccccc2NC(=O)Nc2ccc(C)cc2)CC1	none
CC1CN(c2nn3c(=O)c4ccccc4nc3c3ccccc23)CC(C)O1 (stereo not given)	Bst PK mod inconclusive
NC(=O)c1cc(-c2ccccc2)nc(N2CCCCCC2)n1	none
CC1(C)N=C(N)N=C(N)N1c1cccc(OCc2cccc(N)c2)c1	none (no result: Bst PK mod)
C[C@@H](N)/C(N)=N/O	none (no result: Bst PK mod)
COC(=O)C/C=C\[C@@H](C)[C@@H](/C=N\O[C@@H](C)c1cc(-c2c(C)cc(C)cc2C)no1)OC	none (no result: Bst PK mod)
Cc1ccc(C23CC4CC(CC(NC(=O)N5CCN(C)CC5)(C4)C2)C3)cc1	none
CCOC(=O)CC(=O)CSc1nc2c(cc1C#N)CCCCC2	Bst PK mod inconclusive, Luciferase inh 10µM
Cc1ccc(C(=O)[C@@H]2[C@@H]3[C@@H](C(=O)[C@@H]4OC[C@H]3O4)[C@@H]3C=Cc4ccccc4N23)cc1	none (no result: Bst PK mod)
FC(F)(F)c1ccccc1-c1cncnc1NCCN1CCOCC1	none (no result: Bst PK mod)
CCOc1ccc(C(=O)NCCn2cc(SCC(=O)Nc3cc(C)on3)c3ccccc32)cc1	Luciferase inh 16µM
COc1ccc(Cc2nn3c(Cn4nnc5ccccc54)nnc3s2)cc1	Luciferase inh 15.8µM (no result: Bst PK mod)
CN(C)c1ccc(Nc2nc(-c3cccnc3)cs2)cc1	Luciferase inh 0.631µM (no result: Bst PK mod)
COc1cccc(C(=O)/C=C/Nc2cc(C)ccc2O)c1	Bst PK mod 5.6, Luciferase inh 7.9µM
Cc1cc(N2CCCN(C)CC2)nc2cc(Cl)ccc12	none (no result: Bst PK mod)
Cc1cc(NC(=O)Nc2ccc3c(ccn3C)c2)sn1	Luciferase inh 32µM! (no result: Bst PK mod)
CC(=O)OC(C)(C)N=Nc1ccc(Br)cc1	none (no result: Bst PK mod)
CN(C)c1nc(N)nc(Nc2ccccc2C#N)n1	none (no result: Bst PK mod)
O=C(c1ccco1)N1CCN(C(=O)c2cc(-c3ccncc3)nc3ccc(Br)cc23)CC1	Bst PK mod 7.6
O=C1/C(=C/c2ccccc2)[C@@H](NC2CCCCC2)c2ccccc21	none (no result: Bst PK mod)
Nc1ccn([C@@H]2O[C@@H](CO)[C@@H](O)[C@H]2O)c(=O)n1	none (no result: Bst PK mod)
O=C1C=C[C@@H](O)[C@H]2[C@@H]3C(=O)N(Cc4ccccc4)C(=O)[C@@H]3CC[C@H]12	none (no result: Bst PK mod)
c1ccc(CCc2nc(-c3cccnc3)no2)cc1	none
CCCCc1ccc(-c2nc(N)n[nH]2)cc1	Luciferase inh 7.9µM (no result: Bst PK mod)
Cc1cc(C(=O)Nc2nc3c(s2)CCCC3)no1	Luciferase inh 25.1µM
O=C(CN1CCN(c2ccccn2)CC1)Nc1ccc(Cl)c(C(F)(F)F)c1	none
CCCC(=O)NCCc1c2n(c3ccc(OC)cc13)Cc1ccccc1-2	none (no result: Bst PK mod)
COc1cccc(-c2nn3c(-c4cccc(C)c4)nnc3s2)c1	none (no result: Bst PK mod)
COc1ccc(/C=N/n2c(N)nc3ccccc32)cc1OC	Bst PK mod 8.38, Luciferase inh 6.31µM
CN1CCN(c2ncncc2-c2cccnc2)CC1	none (no result: Bst PK mod)
O=C(CN1CCN(c2ccccn2)CC1)Nc1ccc2ccccc2c1	Luciferase inh 39.8µM
c1coc(-c2nnc(-c3ccc4c(c3)OCO4)o2)c1	Luciferase inh 10µM (no result: Bst PK mod)
c1ccc2c(c1)nnn2CN1CCOCC1	none (no result: Bst PK mod)
O=C(Nc1cnc2ccccc2c1)c1ccco1	Luciferase inh 20µM
COc1ccc(C)cc1NC(=O)CN(Cc1nnc(-c2ccc(Cl)cc2)o1)C1CCCC1	Bst PK mod 4.71
Cc1nc2nc(-c3cccs3)cn2nc1C	Luciferase inh 20µM (no result: Bst PK mod)
Cc1ccc2[nH]c(-c3cccc(N)c3)cc2c1	Bst PK mod inconclusive, Luciferase inh 12.6µM
CCc1nnc(NC(=O)CCC(=O)N2CCN(Cc3ccc(Cl)cc3)CC2)s1	none
Cn1cc(-c2nc3cnc(N4CCOCC4)nc3n(CCC#N)c2=O)c2ccccc21	none (no result: Bst PK mod)
COC(=O)c1cc(-c2ccc(OC)c(OC)c2)n[nH]1	none (no result: Bst PK mod)
Cc1cccc(OCC(=O)Nc2cc(C)ccc2O)c1	none
